# Measurements as given in PubChem BioAssay (Tox21).
# Results filed as inconclusive are left out. A number with no mark means an inactive call. Active and inactive are the calls of the source. The call rests on the fitted dose curve; in most records, active means well fitted inhibition curve with a large enough effect in the repeat runs; inconclusive means weak or mixed curves, or effect the other way; inactive means no such curve, though single readings can be large or run the other way.
# Target: Nuclear receptor ROR-gamma (Homo sapiens) (UniProt P51449)
# Experiment: qHTS assay to identify small molecule antagonists of the retinoid-related orphan receptor gamma (ROR-gamma) signaling pathway (AID 1159521; further: nearly all actives have a fitted effect of over 50% in size; on activity change, negative = inhibition: top concentration of the series differs between compounds)
# Details: Tet-on RORgamma CHO cells, RORE-luciferase, 16 h; series mostly up to 92.4 µM; activity change, negative = inhibition: at the top concentration
# Text: U.S. Tox21 Program National Center for Advancing Translational Sciences [NCATS] NIH Chemical Genomics Center [NCGC] U.S. Environmental Protection Agency [EPA] National Institutes of Environmental Health Sciences [NIEHS] National Toxicology Program [NTP] U.S. Food and Drug Administration [FDA] Tox21 Assay Overview: Nuclear steroid hormone receptors are involved in many biological processes including inflammatory responses, cell proliferation, and apoptosis. Environmental factors or compounds disrupting these nuclear receptor pathways and gene expression may promote susceptibility to immunotoxicants and autoimmune diseases. One important group of these expression factors are the retinoid-related orphan receptors. To assess compounds that may interfere with the retinoid-related orphan receptor gamma (ROR-gamma) transcription factor, a cell-based luciferase assay was used. The CHO cell-based assay utilizes a TET-inducible ROR expression factor and ROR response element-LUC reporter gene. Reporter gene activity was induced using Doxycycline Hyclate and measured after 16 hr incubation. Tet-on ROR gamma CHO cells were used to screen against the Tox21 10K compound library for ROR gamma antagonists by quantification of decreased reporter gene activity in terms of decreased luminescence.
# Tox21 Assay Protocol Summary: Tet-on ROR gamma CHO cells were dispensed at 1,000 cells in 4 uL of culture medium per well into white wall/solid bottom 1536-well plates using a Multidrop Combi (Thermo Scientific, Waltham, MA) dispenser. Following incubation at 37 C and 5% CO2 for 4 hr, 23 nL of compounds dissolved in DMSO, positive controls or DMSO only were transferred by a Pintool station (Kalypsys, San Diego, CA) and after 2 hr incubation at 37 C, one ul of 1 uM (final concentration) of Doxycycline Hyclate was added to all the wells by using a Flying Reagent Dispenser (FRD) (Aurora Discovery, San Diego, CA). After 16 hr incubation at 37 C and 5% CO2, 5 uL of ONE-Glo reagent (Promega Corporation, Madison, WI) was added to each assay plate using FRD. After 30 min incubation at room temperature, luminescence was quantified on a ViewLux plate reader (Perkin Elmer, Waltham, MA).
# On the % scale 0 is the no-effect control and ±100 the full control effect; potency means the concentration at half of the fitted maximal effect.
Compound,"activity change, negative = inhibition",Potency
Cc1ccc(C(=O)Nc2ccc(S(=O)(=O)O)c3cc(S(=O)(=O)O)cc(S(=O)(=O)O)c23)cc1NC(=O)c1cccc(NC(=O)Nc2cccc(C(=O)Nc3cc(C(=O)Nc4ccc(S(=O)(=O)O)c5cc(S(=O)(=O)O)cc(S(=O)(=O)O)c45)ccc3C)c2)c1,18.5% [at 42.5 µM],
O=S(=O)(O)c1cccc(S(=O)(=O)O)c1,5.68%,
O=S(=O)(O)c1cc(O)c(O)c(S(=O)(=O)O)c1,10.9%,
O=C(O)c1cn(C2CC2)c2cc(N3CCNCC3)c(F)cc2c1=O,-0.627% [at 42.5 µM],
CC(C)c1ccc2ncccc2c1,-7.53%,
CN(C)CCN(C)CCN(C)C,-17.2%,
c1ccc(CCc2ccccc2)cc1,-2.19%,
C=CC(=O)OCCCl,4.56%,
CC/C=C\CCOC(C)OCC (stereo not given),9.45% [at 42.5 µM],
C=CCCCCCCCCC(=O)OCC,0.244%,
CN1C(C)(C)CC(O)CC1(C)C,13.2%,
CC(=O)c1ccccc1[N+](=O)[O-],-28.5%,
COc1c(N2CCNC(C)C2)c(F)cc2c(=O)c(C(=O)O)cn(C3CC3)c12 (stereo not given),53.7% [at 42.5 µM],
Cc1ncc(COP(=O)(O)O)c(C=O)c1O,-0.758% [at 42.5 µM],
NO,-7.17%,
NC(CCC(=O)O)C(=O)O (stereo not given),-14.6%,
c1ccc2sc(SN3CCOCC3)nc2c1,65.3% [at 42.5 µM],
C=COCC1CCC(COC=C)CC1 (stereo not given),1.12%,
CC(=O)Nc1ccc(OCC(O)CNC(C)C)cc1 (stereo not given),-0.641% [at 42.5 µM],
CC(C)CC(C)(N)C#N (stereo not given),26.5%,

Compound,"activity change, negative = inhibition",Potency
CC(C)(CCC(=O)O)C(=O)O,-2.6%,
CC(C)C1CCC(O)CC1 (stereo not given),-5.64%,
C[C@H]1C[C@H]2[C@@H]3CCC4=CC(=O)C=C[C@]4(C)[C@H]3C(=O)C[C@]2(C)[C@@]1(O)C(=O)CO,25.4% [at 42.5 µM],
CCCC(=O)O[C@]1(C(=O)CC)CC[C@H]2[C@@H]3CCC4=CC(=O)CC[C@]4(C)[C@H]3[C@@H](O)C[C@@]21C,,10.6 µM (active)
CC1=NN(c2cccc(S(=O)(=O)O)c2)C(=O)C1,-26.1%,
Cc1cc(C)c(N=Nc2c(O)c(S(=O)(=O)O)cc3cc(S(=O)(=O)O)ccc23)cc1C,-3.58% [at 8.39 µM],
O=[N+]([O-])c1ccc(/C=N\O)o1,-0.146% [at 42.5 µM],
CCCO[Si](OCCC)(OCCC)OCCC,7.97%,
[O-][n+]1cccc(CO)c1,12.1% [at 42.5 µM],
COC(=O)Nc1ccc(Cl)c(Cl)c1,4.26%,
CCCCS(=O)(=O)N[C@@H](Cc1ccc(OCCCCC2CCNCC2)cc1)C(=O)O,8.22% [at 42.5 µM],
CC(C)(N)C#N,1.76%,
CC(COc1ccccc1)NN (stereo not given),27.1% [at 42.5 µM],
CC1(C)[C@@H]2CC[C@@]1(C)[C@H](O)C2,-4.9%,
CC(CC=O)CC(C)(C)C (stereo not given),1.09%,
COc1cc(C)nc(-n2nc(C)cc2OC)n1,5.58% [at 42.5 µM],
Clc1cc(Cl)cc(Cl)c1,13.8%,
CCCCOCCOC(=O)CCCCCCCCC(=O)OCCOCCCC,10.3%,
CCCCCCCCCCOc1cc2c(=O)c(C(=O)OCC)c[nH]c2cc1OCC,36.6% [at 8.39 µM],
Nc1ccn([C@@H]2O[C@H](CO)[C@@H](O)[C@@H]2O)c(=O)n1,,8.63 µM (active)
